Screening data deposited in PubChem by The Scripps Research Institute Molecular Screening Center.
MITF inh: blocks human microphthalmia-associated transcription factor | inhibition, % at 2.6 µM | 650,000 compounds, 0.91% hits | AlphaScreen MITF homodimerization, bead proximity signal | AID 1259374; in the data active = inhibition above about 50%;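 also: 0% = vehicle wells with protein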
Target sequence (O75030 whole entry, looked up): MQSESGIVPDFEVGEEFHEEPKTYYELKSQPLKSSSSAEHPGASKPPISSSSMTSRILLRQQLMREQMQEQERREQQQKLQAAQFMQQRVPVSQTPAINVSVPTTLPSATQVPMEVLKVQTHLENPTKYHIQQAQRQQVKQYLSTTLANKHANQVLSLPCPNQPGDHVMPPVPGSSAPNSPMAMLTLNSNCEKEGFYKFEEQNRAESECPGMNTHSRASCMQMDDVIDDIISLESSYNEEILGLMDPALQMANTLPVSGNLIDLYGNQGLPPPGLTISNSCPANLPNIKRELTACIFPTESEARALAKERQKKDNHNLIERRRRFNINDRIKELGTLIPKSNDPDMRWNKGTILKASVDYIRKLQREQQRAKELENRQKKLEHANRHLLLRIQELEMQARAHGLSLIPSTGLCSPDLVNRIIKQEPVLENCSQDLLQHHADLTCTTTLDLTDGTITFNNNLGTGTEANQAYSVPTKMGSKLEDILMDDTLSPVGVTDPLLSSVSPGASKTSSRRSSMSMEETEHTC
GPR151 ag: activates the human receptor GPR151. activation, % at 11.2 µM. Q8TDV0. 650,000 compounds, 1% hits. PathHunter beta-arrestin GPR151 cells, luminescence; in the data active = activation above about 4.9%;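 also: 0% = median of compound wells and 100% = cells with positive control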
FBW7 activator: activators of human E3 ligase FBW7; AID 1259310; Q969H0; AlphaScreen FBW7–phospho-cyclin E peptide binding, activator screen; 650,000 compounds, 0.13% hits; normalized activity (activation), % at 26.1 µM; in the data active = normalized activity above about 1.9%;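 also: purified mutant Fbw7 with reduced substrate affinity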
TEAD-YAP inh: TEAD-YAP interaction inhibition | 640,000 compounds, 1.4% hits | AID 1259422 | HEK-TIYL cells, TEAD-Gal4/YAP UAS-luciferase luminescence | inhibition, % at 9.12 µM; in the data active = inhibition above about 32%;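 also: 0% = median of test compound wells and 100% = reference inhibitor wells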
MITF inh conf: human MITF inhibition, confirmation; AlphaScreen MITF homodimerization, biotin/His-MITF beads; inhibition, % at 2.6 µM; shares compounds with MITF inh; 4,700 compounds, 16% hits;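 active = inhibition above a cutoff derived from the DMSO control wells, cut at about 28% in these data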;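 also: 0% = MITF dimer wells with DMSO only; inhibitors lower the bead chemiluminescence by keeping MITF from dimerizing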
AlphaScreen DR: optically interferes with AlphaScreen signal in dose response; shares compounds with MITF inh; AlphaScreen optical interference counterscreen, cell-free; IC50, µM; 480 compounds, 6% hits; call rule not given here
AlphaScreen intf2: counter-screen: compounds optically interfering with AlphaScreen | shares compounds with MITF inh | LysRS AlphaScreen counterscreen, signal interference, triplicate | inhibition, % at 2.6 µM | 4,700 compounds, 7.6% hits;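 active = inhibition above a cutoff derived from the DMSO control wells, cut at about 30% in these data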
Starred values were filed as active, the others as inactive; . = no result shown. Most compounds without a hit are left out; they make up all but 3.4% or so of the library.

SMILES | MITF inh | GPR151 ag | FBW7 activator | TEAD-YAP inh | MITF inh conf | AlphaScreen intf2 | others
CCCNC(=O)c1ccccc1NS(=O)(=O)c1ccc(OC)c(Cl)c1Cl | 23 | -1 | 1 | 3 | . | .
CCCCNS(=O)(=O)c1ccc(S(=O)(=O)NC(C)c2cccs2)cc1 (stereo not drawn) | 56* | 1 | 0 | 4 | 6 | 6
c1ccc(Oc2cccc(OCCCCN3CCOCC3)c2)cc1 | 29 | -1 | 0 | -4 | . | .
Cc1ccc(CNS(=O)(=O)c2cc3c(cc2C)NC(=O)CO3)o1 | 22 | -1 | 1 | -4 | . | .
CCc1ccccc1NC(=O)CSc1nc2nc(C)c(Cc3ccc(F)cc3Cl)c(C)n2n1 | -13 | 0 | 0 | 8 | . | .
CC(C)(C)c1ccc(S(=O)(=O)N/N=C/c2ccccc2[N+](=O)[O-])cc1 | 13 | 0 | 0 | 13 | . | .
CCOC(=O)C(=O)Nc1cc(OCC)c(NC(=O)c2ccc(C)cc2)cc1OCC | 12 | 0 | 0 | 6 | . | .
COc1ccc(C(=O)Cn2c(N3CCOCC3)nc3c2c(=O)n(C)c(=O)n3C)cc1 | -9 | 1 | 0 | -16 | . | .
CCn1c2ccccc2c2cc(CN3CCN(Cc4ccc(OC)c(Br)c4)CC3)ccc21 | 60* | 0 | -1 | 1 | 14 | 19
COc1ccc(CN2CCN(C3CCN(Cc4ccccc4)CC3)CC2)cc1OCc1ccccc1 | 29 | -1 | 0 | 4 | . | .
CCCCOC(=O)c1ccc(NC(=O)C2CCC(C)CC2)cc1 (stereo not drawn) | 13 | -1 | 0 | 4 | . | .
CC(C)CC(=O)Nc1ccnn1C1CCN(CC2=CC[C@H]3C[C@@H]2C3(C)C)CC1 | 4 | 0 | 0 | 4 | . | .
CCc1ccc(CN2CCN(Cc3ccco3)CC2)cc1 | 71* | 1 | 0 | -5 | 12 | 21
O=C(Nc1nc2ccccc2s1)c1ccc(Cl)cc1[N+](=O)[O-] | 4 | 1 | 0 | -33 | . | .
Cc1ccc(NC(=O)CN(C)C2CCN(C)CC2)c(Cl)c1 | 67* | 1 | 0 | 10 | 1 | 10
CC(C)c1ccc(NC(=O)c2ccc(Sc3ccccc3Cl)c([N+](=O)[O-])c2)cc1 | 1 | 0 | 0 | -4 | . | .
CCOC(=O)C1CCCCN1Cc1ccccc1C(F)(F)F (stereo not drawn) | 53* | 0 | 0 | -9 | -3 | 6
Fc1cc(-c2cn[nH]c2)cc(-c2ccnc(Nc3ccc(-n4cnc(C(F)(F)F)n4)cc3)n2)c1 | 18 | 0 | 0 | -5 | . | .
CCOc1ccccc1OCCOCCNC(C)CC (stereo not drawn) | 77* | -3 | 0 | 6 | 2 | -7
COc1ccc2c(c1)CC(C(=O)Nc1ccc(-c3cn[nH]c3)cc1OCCCO)CO2 (stereo not drawn) | 17 | 2 | 0 | -1 | . | .
Nc1c(C(=O)Nc2ccc3c(c2)OCCO3)sc2nc3cc4c(cc3cc12)OCCO4 | 11 | 0 | 0 | -77 | . | .
Cc1ccc(N2C(=O)C3C(C2=O)C2(CO)C=CC3(C)O2)cc1[N+](=O)[O-] (stereo not drawn) | 53* | 1 | 0 | 7 | 43* | 5 | AlphaScreen DR=>6.5
C/C(=N/NC(=O)c1cccs1)c1ccc(O)cc1 | 5 | -3 | 0 | -59 | . | .
CN(Cc1cscn1)Cc1ccc(C(=O)NCc2ccc3c(c2)CCCN3C)c(=O)[nH]1 | 13 | -1 | 0 | 0 | . | .
O=C(C1CCCN(Cc2ccncc2)C1)N1CCCCC1 (stereo not drawn) | 103* | -1 | 0 | -6 | -17 | -3
SMILES | MITF inh | GPR151 ag | FBW7 activator | TEAD-YAP inh | MITF inh conf | AlphaScreen intf2 | others
NS(=O)(=O)c1ccc(CCNC(=O)CCCn2c(SCC(=O)c3ccc(F)cc3)nc3ccsc3c2=O)cc1 | 14 | 0 | 0 | 6 | . | .
CCCC(C)NC(=O)Cc1ccc(Br)cc1 (stereo not drawn) | 51* | 1 | 0 | -15 | 3 | 9
O=C1OC(OC(=O)c2ccccc2)C(Nc2ccccc2)=C1Cl (stereo not drawn) | -2 | -2 | 0 | -1 | . | .
NC(=O)CSc1nc(O)cc(=O)n1-c1ccccc1F | 6 | 2 | 0 | 2 | . | .
COc1ccccc1N1CCN(CCCOc2ccc(F)cc2)CC1 | 60* | 1 | 0 | 9 | 7 | 12
O=C(c1ccc(C#CC2(O)CCCCC2)cc1)N1CCN(c2ccccc2)CC1 | 9 | 2 | 0 | 1 | . | .
COC(=O)c1ccc(OCCN2CCOCC2)cc1 | -5 | 2 | 0 | -20 | . | .
O=[N+]([O-])c1ccccc1CN1CCC(N2CCN(c3ccccc3)CC2)CC1 | 83* | 0 | 0 | 2 | 2 | 5
CCC(C)NCCCCOc1ccc(C)cc1[N+](=O)[O-] (stereo not drawn) | 70* | 2 | 0 | -6 | 3 | 14
CCN1CCN(CCOc2cc(C)ccc2Cl)CC1 | 72* | 1 | -1 | 1 | 8 | 17
COc1ccc(OCC(O)CNCCCN(C)C)c(C(C)(C)C)c1 (stereo not drawn) | 68* | 1 | 0 | 1 | 6 | 11
O=C(c1cccs1)N1CCN(C2CCCC2)CC1 | 45 | 0 | 0 | -9 | . | .
N#Cc1c(N)nc(SCC(=O)O)c(C#N)c1-c1ccc(O)cc1 | -9 | 5 | 0 | -3 | . | .
Fc1ccc(CN2CCN(Cc3cccc(Oc4ccccc4)c3)CC2)cc1 | 68* | 0 | 0 | 6 | 6 | 11
CCOC(=O)CCCCC(=O)c1c(C)n(C(=O)c2ccc(N3C(=O)CCC3=O)cc2)c(=O)n1C(=O)c1ccc(N2C(=O)CCC2=O)cc1 | 107* | -1 | -1 | -8 | 107* | 88*
CN(C)CCn1c2c(c(SCC(=O)Nc3ccc(F)c(F)c3)nc1=O)CCC2 | -13 | 0 | 0 | 3 | . | .
C=C(C)CN1CCN(c2c(Cl)cccc2NC(=O)c2ccc(Br)o2)CC1 | 6 | 1 | 0 | -5 | . | .
N#CCSc1nc2ccccc2c(=O)n1NC(=O)c1ccccc1 | 67* | -8 | 0 | 82* | 2 | 10
O=C(Nc1ccc(N2CCN(Cc3ccccc3)CC2)cc1)c1ccco1 | 9 | 0 | 1 | -4 | . | .
Cc1ccc(NC(=O)c2sccc2-n2cccc2)cc1 | 59* | 1 | 0 | 8 | 5 | 17
Cc1nc(NCCCN2CCOCC2)c2c3c(sc2n1)CCC3 | 9 | 0 | 0 | 9 | . | .
O=C(CN1CCN(Cc2nc(-c3cccs3)cs2)CC1)N1CCc2ccccc21 | 58* | -1 | 0 | -4 | -8 | 2
Fc1ccccc1OCCCN1CCN(Cc2ccccc2)CC1 | 64* | -1 | 1 | 5 | 6 | 16
O=C(Nc1ccc(N2CCOCC2)cc1)c1ccnc(Nc2ncccn2)c1 | 59* | 4 | 0 | -7 | 84* | -11 | AlphaScreen DR=>7.1
O=C(CSCC(=O)Nc1cccc(C(F)(F)F)c1)Nc1cccc(C(F)(F)F)c1 | -2 | 1 | 0 | 4 | . | .
COc1ccc(Br)cc1CN1CCN(C(=O)c2ccccc2F)CC1 | 65* | -3 | 1 | -3 | 5 | 15
COc1ccc(C(=O)N/N=C(/C)CC(=O)Nc2ccccn2)cc1OC | 60* | 1 | 1 | -4 | 4 | 13
O=C(Cc1ccccc1)Nc1cccc(-c2nnc(-c3cccc(NC(=O)Cc4ccccc4)c3)o2)c1 | -8 | 1 | 0 | -5 | . | .
